Experimental data reported in PubChem BioAssay AID1347419 (Sanford-Burnham Center for Chemical Genomics, 2020).
Among all 99,000 compounds or so, about 820 (0.83%) were called active.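 The calls were made as follows: active = Z-score of -3 or lower, scaled per plate to the spread of control and sample wells; inactive = z-score above -3.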 The sample as a whole holds a higher share of actives than the screen did.

target: Protein-tyrosine kinase 2-beta (Homo sapiens) (UniProt Q14289); assay: antagonists of Pyk2 self-association, primary screen, Q293 cells, FERM NanoBiT luminescence, HTS (AID 1347419); parameters: dose or concentration left out as unconfirmed; conditions: hits give low values;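 also: the deposit names both 25 µM and 10 µM; negative z-score means lost luminescence so less FERM oligomerization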
Sequence (Q14289 whole entry, looked up): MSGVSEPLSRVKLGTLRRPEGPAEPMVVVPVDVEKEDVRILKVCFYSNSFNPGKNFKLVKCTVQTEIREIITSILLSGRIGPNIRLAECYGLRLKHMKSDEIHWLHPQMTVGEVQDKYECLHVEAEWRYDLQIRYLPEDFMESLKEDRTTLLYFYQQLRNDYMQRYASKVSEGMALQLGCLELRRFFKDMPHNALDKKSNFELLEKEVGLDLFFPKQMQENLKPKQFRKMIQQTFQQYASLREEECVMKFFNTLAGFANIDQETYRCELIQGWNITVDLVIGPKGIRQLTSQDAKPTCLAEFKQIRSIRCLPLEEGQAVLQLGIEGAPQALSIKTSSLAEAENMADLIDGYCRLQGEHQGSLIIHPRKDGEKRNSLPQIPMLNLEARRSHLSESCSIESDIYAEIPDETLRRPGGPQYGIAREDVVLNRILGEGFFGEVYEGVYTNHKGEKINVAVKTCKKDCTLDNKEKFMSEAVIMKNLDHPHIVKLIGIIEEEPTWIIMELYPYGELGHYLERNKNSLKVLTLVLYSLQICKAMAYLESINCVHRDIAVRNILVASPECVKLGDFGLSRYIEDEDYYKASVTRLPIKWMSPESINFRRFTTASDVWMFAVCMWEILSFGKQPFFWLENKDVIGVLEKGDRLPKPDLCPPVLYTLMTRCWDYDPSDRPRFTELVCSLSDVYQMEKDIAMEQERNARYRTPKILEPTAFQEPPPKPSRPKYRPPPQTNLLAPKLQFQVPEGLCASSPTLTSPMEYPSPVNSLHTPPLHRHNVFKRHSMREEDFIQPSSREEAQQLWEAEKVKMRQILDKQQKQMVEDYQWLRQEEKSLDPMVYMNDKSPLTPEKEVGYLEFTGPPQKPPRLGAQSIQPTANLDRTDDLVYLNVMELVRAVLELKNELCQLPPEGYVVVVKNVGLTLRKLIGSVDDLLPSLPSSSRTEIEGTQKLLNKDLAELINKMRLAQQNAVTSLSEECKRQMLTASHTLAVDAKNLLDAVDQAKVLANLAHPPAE

| Compound | z-score |
| --- | --- |
| CCC(=NCCc1ccccc1)c1c(O)n(C2CCCCC2)c(=O)[nH]c1=O | -3.36 (active) |
| CN(C)c1ccc(/C=C2\CC3C4CC=C5CC(O)CCC5(C)C4CCC3(C)C2=O)cc1 (stereo not given) | -0.08 (inactive) |
| O=C(COC(=O)c1ccccc1)Nc1ccc(Cl)cc1C(=O)c1ccccc1 | 0.02 (inactive) |
| CC(=O)c1c(O)n(C2CCCCCC2)c(=O)[nH]c1=O | 0.12 (inactive) |
| CCC(=NCc1ccco1)c1c(O)n(Cc2ccccc2)c(=O)[nH]c1=O | -0.23 (inactive) |
